# In the antibiotic and cytotoxicity screens of Wong et al. (2023):
# The whole screen tested about 39,000 compounds, of which about 3,300 (8.5%) were called active. Many of the other results were omitted from the sample, so actives are more common in it than they were.
# Tested on: HepG2
# Assay: cytotoxicity call (relative viability < 0.9)
# Settings: 10 µM
row,SMILES,cytotoxicity call
1,C[C@@H]1CN([C@H](C)CO)C(=O)c2cc(NC(=O)Cc3cn(C)c4ccccc34)ccc2O[C@H]1CN(C)Cc1ccc(C(F)(F)F)cc1,inactive
2,C[C@@H]1CN([C@H](C)CO)S(=O)(=O)c2ccc(C#Cc3ccc(F)cc3)cc2O[C@H]1CN(C)S(=O)(=O)c1ccc(F)cc1,inactive
3,CO[C@H](CN(C)S(=O)(=O)c1cccc(Cl)c1)[C@@H](C)CN([C@@H](C)CO)S(=O)(=O)c1ccc(Cl)cc1,inactive
4,COc1ccccc1C#Cc1ccc2c(c1)O[C@H](CN(C)Cc1cccnc1)[C@@H](C)CN([C@H](C)CO)S2(=O)=O,active
5,C[C@@H]1CN([C@H](C)CO)C(=O)c2cc(NC(=O)Nc3ccc(C(F)(F)F)cc3)ccc2O[C@H]1CN(C)S(C)(=O)=O,inactive
6,CC(C)NC(=O)N(C)C[C@@H]1Oc2c(NC(=O)C3CCCCC3)cccc2C(=O)N([C@H](C)CO)C[C@H]1C,inactive
7,C[C@@H]1CN([C@H](C)CO)C(=O)c2cc(C#Cc3ccccc3)cnc2O[C@@H]1CN(C)S(=O)(=O)c1ccccc1F,inactive
8,O=C(C[C@H]1CC[C@@H]2[C@H](COC[C@H](O)CN2C(=O)c2cnccn2)O1)N1CCN(c2ccccc2)CC1,inactive
9,C[C@@H]1CN([C@H](C)CO)C(=O)Cc2cc(NC(=O)CCCCCC(=O)Nc3ccccc3N)ccc2O[C@@H]1CN(C)Cc1ccccc1,inactive
10,C[C@H](CO)N1C[C@H](C)[C@@H](CN(C)Cc2ccc(Cl)c(Cl)c2)Oc2ccc(NC(=O)Cc3cn(C)c4ccccc34)cc2CC1=O,inactive
11,COc1cc2c(cc1-c1coc3c4c(ccc3c1=O)OC(C)(C)CC4)OCO2,inactive
12,C[C@H](CO)N1C[C@H](C)[C@H](CN(C)Cc2ccc(C(=O)Nc3ccccc3N)cc2)Oc2ccc(NS(=O)(=O)c3cn(C)cn3)cc2C1=O,inactive
13,COc1ccc([C@H]([C@@H](O)Cc2ccccc2)N(CC#C[C@@H](O[Si](c2ccccc2)(c2ccccc2)C(C)(C)C)c2ccccc2)[C@@H](Cc2ccccc2)C(OC)OC)cc1,inactive
14,C[C@H]1CN([C@@H](C)CO)S(=O)(=O)c2ccc(C3=CCCCC3)cc2O[C@@H]1CN(C)C(=O)C1CCOCC1,inactive
15,O=C(C[C@H]1CC[C@@H]2[C@H](COC[C@@H](O)CN2C(=O)c2ccccc2F)O1)N1CCN(c2ccccc2)CC1,inactive
16,C[C@@H]1CCCCO[C@@H](CN(C)S(=O)(=O)c2ccc(Cl)cc2)[C@@H](C)CN([C@H](C)CO)C(=O)c2cc(NC(=O)CCC(F)(F)F)ccc2O1,inactive
17,COCC(=O)N1C[C@@H](C)[C@H](OC)CN(C)C(=O)c2ccc(NC(=O)c3ccc(F)cc3)cc2OC[C@H]1C,inactive
18,COc1ccc(S(=O)(=O)Nc2ccc3c(c2)C(=O)N([C@@H](C)CO)C[C@H](C)[C@@H](CN(C)Cc2ccccc2)OCCCC[C@H](C)O3)cc1,inactive
19,C[C@@H]1CCCCO[C@@H](CN(C)C(=O)Nc2cccc3ccccc23)[C@H](C)CN([C@@H](C)CO)C(=O)c2cc(NS(=O)(=O)c3ccc(F)cc3)ccc2O1,inactive
20,Nc1cccc(-c2cccs2)c1,inactive
21,C[C@H]1CC/C=C\[C@H]2O[C@@]34C=CCN(Cn5nnc6ccccc65)C(=O)[C@H]3N(CCCO)C(=O)[C@@H]4[C@@H]2C(=O)O1,inactive

row,SMILES,cytotoxicity call
1,C[C@@H]1CCCCO[C@@H](CN(C)C(=O)Nc2ccc(F)cc2)[C@@H](C)CN([C@H](C)CO)C(=O)c2cc(NC(=O)Nc3ccc(C(F)(F)F)cc3)ccc2O1,inactive
2,Nc1ncnc2c1ncn2[C@H]1O[C@@H](COP(=O)(O)OP(=O)(O)OP(=O)(O)O)[C@@H](O)[C@@H]1O,inactive
3,COC(=O)[C@H](Cc1ccccc1)NC(=O)[C@@H](N)CC(=O)O,inactive
4,COc1ccc(S(=O)(=O)N(C)C[C@H]2OCCCC[C@H](C)Oc3ccc(NC(=O)Nc4ccccc4)cc3C(=O)N([C@@H](C)CO)C[C@@H]2C)cc1,inactive
5,C[C@H](CO)N1C[C@H](C)[C@H](CN(C)C(=O)Nc2ccc3c(c2)OCO3)Oc2cc(C#Cc3cccnc3)ccc2S1(=O)=O,inactive
6,O=C(CN1CCOCC1)NCC[C@H]1CC[C@@H](NS(=O)(=O)c2ccc(F)cc2)[C@H](CO)O1,inactive
7,C[C@@H]1CN([C@H](C)CO)C(=O)c2cccc(NC(=O)CCCCCC(=O)Nc3ccccc3N)c2O[C@H]1CN(C)Cc1ccccc1,inactive
8,O=C(N[C@H](c1ccc(Cl)cc1)c1cnccn1)C1CCN(Cc2ccc(Oc3ccccc3)cc2)CC1,active
9,COc1ccc(cc1)CN1C[C@]2(CCN(CC2)Cc2ccccc2OC)c2c([nH]c3cc(ccc23)OC)[C@@H]1CO,inactive
10,CC(C)CNC(=O)C(=O)NCc1ccccn1,inactive
11,O=C1NC(=O)C(c2cnc3ccccn23)=C1c1cn2c3c(cc(F)cc13)CN(C(=O)N1CCCCC1)CC2,active
12,Cc1noc(C)c1NC(=O)Nc1ccc2c(c1)C(=O)N([C@H](C)CO)C[C@@H](C)[C@H](CN(C)C(=O)C1CCCCC1)OCCCC[C@@H](C)O2,inactive
13,C[C@@H]1CN([C@H](C)CO)C(=O)c2cc(NC(=O)Cn3cnnn3)ccc2O[C@H]1CN(C)S(=O)(=O)c1cn(C)cn1,inactive
14,CC(=O)Nc1nonc1N1CCCC1=O,inactive
15,COc1ccc(S(=O)(=O)N(C)C[C@@H]2Oc3ccc(N(C)C)cc3C(=O)N([C@@H](C)CO)C[C@H]2C)cc1,active
16,Cc1ccc(S(=O)(=O)Nc2ccc3c(c2)C(=O)N([C@@H](C)CO)C[C@@H](C)[C@@H](CN(C)C(=O)NC2CCCCC2)OCCCC[C@@H](C)O3)cc1,inactive
17,O=C(C[C@@H]1C[C@@H]2c3cc(NC(=O)NC4CCCC4)ccc3O[C@@H]2[C@@H](CO)O1)NCc1ccc(-c2ccccc2)cc1,inactive
18,C[C@H]1CN([C@@H](C)CO)C(=O)c2cccc(NC(=O)Nc3ccc(F)cc3)c2O[C@H]1CN(C)Cc1ccc(C(F)(F)F)cc1,inactive
19,OC[C@@H](O)CN1CCN(c2ccccc2)CC1,inactive
20,C[C@@H]1CN([C@H](C)CO)C(=O)Cc2cc(NC(=O)Nc3ccccc3)ccc2O[C@@H]1CN(C)Cc1ccc(C(=O)Nc2ccccc2N)cc1,active
21,C[C@@H]1CCCCO[C@@H](CN(C)Cc2ccc(C(=O)O)cc2)[C@@H](C)CN([C@H](C)CO)C(=O)c2cc(NC(=O)C3CCCCC3)ccc2O1,inactive

row,SMILES,cytotoxicity call
1,COc1cc2c3cc1Oc1cc(ccc1O)C[C@@H]1c4c(cc(OC)c(O)c4Oc4ccc(cc4)C[C@@H]3N(C)CC2)CC[N+]1(C)C,inactive
2,Cc1noc(C)c1S(=O)(=O)Nc1cccc2c1O[C@H](CN(C)C(=O)Nc1ccc3c(c1)OCO3)[C@H](C)CN([C@@H](C)CO)C2=O,inactive
3,O=C(C[C@H]1CC[C@H]2[C@@H](COC[C@@H](O)CN2C(=O)c2cccnc2)O1)NCC1CC1,inactive
4,Cc1noc(C)c1S(=O)(=O)Nc1ccc2c(c1)C(=O)N([C@@H](C)CO)C[C@H](C)[C@@H](CN(C)CC1CCCCC1)OCCCC[C@@H](C)O2,inactive
5,CCOC(=O)[C@H](Cc1c[nH]c2ccccc12)NC(=O)Cn1cc(CN2C(=O)COC[C@H]2c2ccccc2)nn1,active
6,COCC(=O)Nc1ccc2c(c1)C(=O)N(C)C[C@H](OC)[C@@H](C)CN(Cc1ccccc1OC)[C@@H](C)CO2,inactive
7,C[C@@H]1CCCCO[C@H](CN(C)Cc2ccc(C(F)(F)F)cc2)[C@@H](C)CN([C@H](C)CO)C(=O)c2cc(NS(C)(=O)=O)ccc2O1,inactive
8,C[C@@H]1CCCCO[C@H](CN(C)Cc2ccc(C(F)(F)F)cc2)[C@H](C)CN([C@H](C)CO)C(=O)c2cc(NC(=O)Nc3ccc(F)cc3)ccc2O1,active
9,CN1CCN(C(=O)C[C@H]2CC[C@@H]3[C@@H](COc4ccc(NC(=O)c5cccs5)cc4C(=O)N3C)O2)CC1,inactive
10,C[C@H](CO)N1C[C@H](C)[C@@H](CN(C)C(=O)Nc2ccc3c(c2)OCO3)Oc2ncc(-c3cncnc3)cc2C1=O,active
11,C[C@@H]1CN([C@H](C)CO)C(=O)c2cc(NC(=O)CCC(F)(F)F)ccc2O[C@@H](C)CCCCO[C@@H]1CN(C)Cc1ccncc1,inactive
12,C[C@H](CO)N1C[C@H](C)[C@H](CN(C)S(=O)(=O)c2ccc(F)cc2)Oc2c(NS(=O)(=O)c3ccc(F)cc3)cccc2C1=O,inactive
13,C[C@H](CO)N1C[C@H](C)[C@@H](CN(C)S(C)(=O)=O)Oc2ccc(NC(=O)NC3CCCCC3)cc2CC1=O,inactive
14,C[C@@H]1CN([C@H](C)CO)C(=O)c2cc(NS(=O)(=O)c3ccccc3)ccc2O[C@@H](C)CCCCO[C@H]1CN(C)C(=O)Nc1ccc(C(F)(F)F)cc1,inactive
15,Cl.NCCc1ccc(O)c(O)c1,active
16,C[C@H](CO)N1C[C@H](C)[C@H](CN(C)S(=O)(=O)c2ccccc2)OCCCC[C@H](C)Oc2ccc(NC(=O)NC3CCCCC3)cc2C1=O,active
17,CNS(=O)(=O)c1cc(OC)ccc1OC,inactive
18,COC(=O)[C@@]12O[C@@H]1[C@H](O[C@@H]1O[C@H](CO)[C@@H](O)[C@H](O)[C@H]1O)C[C@H]1[C@]3(C)C[C@@H](c4ccoc4)OC(=O)[C@H]3CC[C@]12C,active
19,C[C@H]1[C@H]([Si](C)(C)F)[C@@H](CCO)O[C@]12C(=O)N(Cc1cccc(N3C(=O)c4ccccc4Oc4ccccc43)c1)c1ccccc12,inactive
20,C[C@H]1CCCCO[C@@H](CN(C)Cc2ccc3c(c2)OCO3)[C@@H](C)CN([C@@H](C)CO)C(=O)c2cc(NS(=O)(=O)c3ccc(F)cc3)ccc2O1,inactive
21,COc1ccc(S(=O)(=O)N(C)C[C@@H]2Oc3cc(C#CC4CC4)ccc3S(=O)(=O)N([C@H](C)CO)C[C@@H]2C)cc1,inactive
